Assay results taken from the supplement of paper PMC3545927.
The other results are listed elsewhere or left out. The hit rate among all sequences tested is not known here.

Biological target: furin, P09958
Experiment: furin cleavage Z-score vs untreated control; higher = more cleavage, active = 3.5 or more, inactive = 1 or less, 8 variable residues between constant flanks
Summary of the method: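 Purified furin cleaved 8-mer peptides that were fused to a cDNA oligonucleotide and held on magnetic beads by their N-terminus. Each 0.01 ml reaction used a 1:10 enzyme:substrate ratio in 50 mM HEPES pH 7.5 with CaCl2 and NaCl and ran 7.5, 15 or 30 min. Released DNA was adapter-tagged by PCR and sequenced, and read counts gave abundance. The cleavage Z-score came from log counts against furin-free reactions, lowess-adjusted and scaled by median absolute deviation.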

Sequence of furin, P09958 (P09958 whole entry): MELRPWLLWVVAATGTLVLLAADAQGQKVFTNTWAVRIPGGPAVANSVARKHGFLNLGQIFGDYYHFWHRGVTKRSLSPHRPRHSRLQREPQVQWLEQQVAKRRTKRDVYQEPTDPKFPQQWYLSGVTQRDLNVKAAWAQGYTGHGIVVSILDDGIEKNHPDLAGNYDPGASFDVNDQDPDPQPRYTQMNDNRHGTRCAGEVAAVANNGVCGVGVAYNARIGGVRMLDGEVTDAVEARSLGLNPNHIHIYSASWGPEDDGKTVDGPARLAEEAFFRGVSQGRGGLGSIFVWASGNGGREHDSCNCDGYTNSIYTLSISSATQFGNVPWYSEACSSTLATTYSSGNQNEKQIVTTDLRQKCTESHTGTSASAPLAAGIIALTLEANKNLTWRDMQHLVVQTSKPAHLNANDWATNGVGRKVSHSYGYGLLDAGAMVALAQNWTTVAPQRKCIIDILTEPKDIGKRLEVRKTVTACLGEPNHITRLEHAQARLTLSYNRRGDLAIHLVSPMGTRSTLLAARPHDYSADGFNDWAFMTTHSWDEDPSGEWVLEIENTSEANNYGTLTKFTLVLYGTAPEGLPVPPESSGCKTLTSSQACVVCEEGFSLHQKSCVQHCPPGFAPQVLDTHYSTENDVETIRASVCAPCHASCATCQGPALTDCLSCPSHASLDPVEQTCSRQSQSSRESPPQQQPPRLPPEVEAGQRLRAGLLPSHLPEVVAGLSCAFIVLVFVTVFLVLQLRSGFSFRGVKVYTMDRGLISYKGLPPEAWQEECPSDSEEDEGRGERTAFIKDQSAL

Sequence | furin cleavage Z-score (7.5 min) | furin cleavage Z-score (15 min) | furin cleavage Z-score (30 min)
CALEVLFQGPAGNASASA [NG9] | -2.01 (inactive) | -0.768 (inactive) | -2.01 (inactive)
CAEVVESTWVAGNASASA [HC133] | 0.708 (inactive) | -0.27 (inactive) | -1.67 (inactive)
CADHMEECSQAGNASASA [HC1815] | -0.251 (inactive) | -0.239 (inactive) | -0.816 (inactive)
CACRAAGLQDAGNASASA [HC1522] | -0.902 (inactive) | -1.39 (inactive) | -1.09 (inactive)
CASTLCSAHLAGNASASA [HC2505] | 0.374 (inactive) | 0.0643 (inactive) | -1.17 (inactive)
CAWYELTPAEAGNASASA [HC924] | -1.27 (inactive) | -1.36 (inactive) | 1.04
CARDLRGLAEAGNASASA [FS-2904] | -1.94 (inactive) | 0.23 (inactive) | 0.275 (inactive)
CARIFRSIKQAGNASASA [FS-2148] | 0.0894 (inactive) | 2.91 | 5.31 (active)
CARIFRHSSVAGNASASA [FS-2949] | 1.97 | 0.695 (inactive) | 1.03
CARDRRSPAEAGNASASA [FS-3152] | 10.2 (active) | 8.19 (active) | 8.7 (active)
CARPRRGIIFAGNASASA [FS-3021] | 1.06 | 1.16 | 5.75 (active)
CARIFRSSDFAGNASASA [FS-2030] | 0.78 (inactive) | -0.809 (inactive) | 0.131 (inactive)
CARPRRSEKQAGNASASA [FS-1965] | 3.36 | 4.62 (active) | 3.66 (active)
CARPRRQGEVAGNASASA [FS-3023] | 0.519 (inactive) | 0.202 (inactive) | 0.396 (inactive)
CAAARALAHGAGNASASA [HC234] | 0.0166 (inactive) | -0.81 (inactive) | 0.0305 (inactive)
CAEVPCHRPTAGNASASA [HC2418] | 0.387 (inactive) | -0.0389 (inactive) | 0.307 (inactive)
CASTSCSAHLAGNASASA [HC2517] | 0.382 (inactive) | 1.16 | 0.668 (inactive)
CAAEITGHVKAGNASASA [HC1177] | 0.655 (inactive) | 2.37 | 0.185 (inactive)
CARPRRSPAQAGNASASA [FS-1764] | 9.55 (active) | 11 (active) | 8.87 (active)
CARPRRSSTQAGNASASA [FS-3025] | 6.4 (active) | 8.65 (active) | 6.89 (active)
CARDLAVAVEAGNASASA [HC643] | 1.07 | -0.796 (inactive) | 1.14
CADARRSPDQAGNASASA [FS-2627] | -0.496 (inactive) | -1.36 (inactive) | -0.54 (inactive)
CARPRRPASPAGNASASA [FS-2581] | 0.54 (inactive) | -0.0908 (inactive) | -2 (inactive)
CARPRRGSTAAGNASASA [FS-2743] | 0.592 (inactive) | 0.93 (inactive) | 0.391 (inactive)
CARPRRSTSPAGNASASA [FS-3026] | 10.5 (active) | 9.5 (active) | 8.81 (active)
CARPRRRYYPAGNASASA [FS-1763] | 0.0891 (inactive) | 0.798 (inactive) | -1.17 (inactive)
CARDRRQATEAGNASASA [FS-1692] | 3.4 | 4.98 (active) | 3.64 (active)
